Assay results as given in PubChem BioAssay (NCATS).
Records with an inconclusive call do not appear. Activity calls are given as the source filed them. Calls come from the whole dose curve.

Target: Atrial natriuretic peptide receptor 1 (Homo sapiens) (UniProt P16066)
Test: Natriuretic polypeptide receptor (hNpr1) antagonism - Pilot screen (AID 1347049)
Conditions: hNpr1 cells, antagonist mode cGMP read-out; series mostly up to 57.5 µM; activity change, negative = inhibition: at the top concentration
Description: In order to identify small molecular compounds that inhibit the hNpr1 receptor we developed a high-throughput assay to measure inhibition of the guanylate cyclase activity of the receptor. cGMP production was measured using a circular permutated Firefly luciferase (FLuc) enzyme functionally linked to the cGMP binding domain of human phosphodiesterase 5 (GloSensor technology pGS-40F, (Fan, F. et al. 2008). The cGMP-sensor was expressed in human embryonic kidney 293 (HEK-293) cells and FLuc activity was measured after stimulation with hNrp agonist peptide. hNrp agonists activates the receptor's associated guanylyl cyclase (GC) domain producing cGMP which then binds to the GloSensor resulting in FLuc activation, the enzymatic activity of which can be measured as bioluminescence with addition of luciferin substrate.
F. Fan, B. F. Binkowski, B. L. Butler, P. F. Stecha, M. K. Lewis, K. V. Wood, Novel genetically encoded biosensors using firefly luciferase. ACS Chem Biol 3, 346-351 (2008).
This assay was initially piloted by testing with a small diversity library of compounds with known pharmacological activity.
PROTOCOL TABLES (as described by Inglese J, Shamu CE and Guy RK. 2007)
SEQUENCE No. (e.g., 1, 2, 3, etc.); […] (e.g., Cells, Incubation, Reagent, etc.); VALUE and DESCRIPTION.
1. Cells. Seed 1500 HEK293 cGMP-sensor cells expressing hNpr1 per well in 4uL into Greiner 1536-well white/solid bottom high base, tissue culture-treated plates.
2. Incubation. Incubate plated cells at 37C in 5% CO2, 95% RH overnight.
3. Reagent. Add 1uL per well GloSensor reagent from Promega (2% final concentration) or CO2 independent media vehicle control to respective columns of Greiner 1536-well plates.
4. Incubation. Incubate plated cells at room temperature for 2 h, protect from light.
5. Compounds. Library compounds and A-71915 control added at 23 nL per well, transferred by Pin Tool.
6. Incubation. Incubate plated cells for 30 min. at room temperature, protect from light.
7. Detector. GloSensor baseline pre-read luminescence measured using CCD-based camera (Viewlux).
8. Compound. Add 1uL of hNppA peptide to 0.1 nM final concentration to stimulate hNpr1 or CO2 independent media as vehicle control.
9. Incubation. Incubate treated cells at room temperature for 20 min., protect from light.
10. Detector. GloSensor post-hNppA luminescence measured using CCD-based camera (Viewlux).
NOTES (numbers refer to Sequence numbers above)
1. HEK293 cells expressing hNpr1 and GIP/pGS-40F grown to 85-95% confluence (48-72 h) in T175 culture flasks (CO2 independent media supplemented with 10% FBS, 1% Pen/Strep antibiotics and 1 ug/mL puromycin). Trypsinize and harvest cells from T175 culture flasks and filter through 40 um cell strainer. Cells counted with Invitrogen Countess (30,000,000 - 50,000,000 cells/flask). Cells diluted to a final concentration of 375 cells/uL in CO2 independent media and a Millipore multidrop used to dispense 1500 cells per well (4uL/well) into 9 x 1536-well Greiner White/Solid bottom, high base tissue-culture treated (TC) plates and one Aurora 1536-well Black/Clear bottom, low base, TC plate (for visual inspection of cell health throughout the duration of the assay).
2. Cells incubated overnight at ambient temperature, 24 h. at 37C in 95% RH incubator protected from light, covered with metal lid with gas-exchange holes.
3. Prepare GloSensor Reagent (Promega): Reconstitute GloSensor luciferase substrate by adding 8.2mL Hepes buffer to 250mg substrate, mix well, protect from light and stored at -80C. Prepare a fresh 12% GloSensor solution in CO2 independent supplemented plating media (see above). Mix well and store at ambient temperature, protected from light. 1uL 12% GloSensor Luciferase Reagent added (2% final concentration) to respective columns of 9 x 1536-well Greiner plate with BioRaptr, 1uL CO2 independent plating media added to respective columns as vehicle control with BioRaptr.
4. […]
% is set by controls: 0 for no effect and ±100 for the full control effect.

Chain of Atrial natriuretic peptide receptor 1 (Homo sapiens) (P16066 whole entry, looked up): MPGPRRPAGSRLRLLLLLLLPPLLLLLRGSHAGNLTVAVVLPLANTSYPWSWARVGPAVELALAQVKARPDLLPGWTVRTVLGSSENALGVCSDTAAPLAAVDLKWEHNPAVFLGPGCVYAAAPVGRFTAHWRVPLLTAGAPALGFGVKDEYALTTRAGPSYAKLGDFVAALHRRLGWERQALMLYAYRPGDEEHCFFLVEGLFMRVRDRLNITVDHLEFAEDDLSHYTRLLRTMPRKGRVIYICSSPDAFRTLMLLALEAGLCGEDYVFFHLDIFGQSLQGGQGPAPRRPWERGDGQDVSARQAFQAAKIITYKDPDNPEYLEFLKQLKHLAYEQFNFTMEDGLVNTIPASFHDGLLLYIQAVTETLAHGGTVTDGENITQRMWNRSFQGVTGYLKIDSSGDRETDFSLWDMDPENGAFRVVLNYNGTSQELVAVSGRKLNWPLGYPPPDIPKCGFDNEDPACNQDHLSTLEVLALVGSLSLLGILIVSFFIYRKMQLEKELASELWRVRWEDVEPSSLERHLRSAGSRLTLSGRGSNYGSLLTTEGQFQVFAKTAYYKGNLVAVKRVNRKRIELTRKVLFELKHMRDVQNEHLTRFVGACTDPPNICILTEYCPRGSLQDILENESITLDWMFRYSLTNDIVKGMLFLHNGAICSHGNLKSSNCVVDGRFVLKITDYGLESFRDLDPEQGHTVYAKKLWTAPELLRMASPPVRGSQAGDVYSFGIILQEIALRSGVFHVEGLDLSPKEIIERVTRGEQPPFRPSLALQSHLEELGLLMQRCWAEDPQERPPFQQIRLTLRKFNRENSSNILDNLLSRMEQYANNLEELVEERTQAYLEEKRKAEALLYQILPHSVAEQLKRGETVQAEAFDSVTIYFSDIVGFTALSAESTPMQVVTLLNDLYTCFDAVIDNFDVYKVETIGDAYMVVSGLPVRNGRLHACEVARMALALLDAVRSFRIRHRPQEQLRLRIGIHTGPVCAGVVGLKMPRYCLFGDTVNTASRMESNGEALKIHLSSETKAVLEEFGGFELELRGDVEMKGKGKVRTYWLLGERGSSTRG

Structure (SMILES)	activity change, negative = inhibition	outcome
NCCc1ccc(O)cc1	7.49% (inactive)	–
CC(C)c1cccc(C(C)C)c1O	12.6% (inactive)	–
CCCCC/C=C\C/C=C\C/C=C\C/C=C\CCCC(=O)NCC(=O)O	-0.85% (inactive)	–
CCC1(c2ccc(N)cc2)CCC(=O)NC1=O (stereo not given)	19.7% (inactive)	–
O=C(CCCN1CCC2(CC1)C(=O)NCN2c1ccccc1)c1ccc(F)cc1	-1.01% (inactive)	–
CC(C)N(CCC(C(N)=O)(c1ccccc1)c1ccccn1)C(C)C (stereo not given)	–	inactive
CC(NC(C)(C)C)C(=O)c1cccc(Cl)c1 (stereo not given)	-8.61% (inactive)	–
O=P1(N(CCCl)CCCl)NCCCO1 (stereo not given)	6.19% (inactive)	–
O=C(O)CCCc1ccc(N(CCCl)CCCl)cc1	4.71% (inactive)	–
O=c1[nH]oc2c1CCNC2	15.9% (inactive)	–
COc1ccc2c(c1OC)C(=O)O[C@H]2[C@@H]1c2cc3c(cc2CCN1C)OCO3	-2.49% (inactive)	–
CC(C)(C)NCC(O)c1ccccc1Cl (stereo not given)	5.74% (inactive)	–
CN1C(=O)CCS(=O)(=O)C1c1ccc(Cl)cc1 (stereo not given)	-3.72% (inactive)	–
Cc1ncsc1CCCl	-0.952% (inactive)	–
C=C(C)[C@H]1CN[C@H](C(=O)O)[C@H]1CC(=O)O	10.5% (inactive)	–
